Laboratory results taken from PubChem BioAssay (Tox21).
Records with an inconclusive call do not appear. Active and inactive are the calls of the source. Unless noted, the call rests on the fitted dose curve; in most records, active means well fitted curve in the direction sought with a large enough effect in the repeat runs; inconclusive means weak or mixed curves; inactive means no such curve, though single readings can be large; an effect the other way counts as inactive or inconclusive.

Legend:
[1] = qHTS assay for small molecule agonists of the p53 signaling pathway (AID 651631; calls by dose curve; further: nearly all actives have a fitted effect of over 15% in size); details: HCT-116 p53RE-bla reporter, beta-lactamase FRET ratio, 16 h; series mostly up to 73.3 µM
Outline: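 Stably transfected HCT-116 cells (beta-lactamase behind p53 response elements) get compounds after a 5 h settling period; 16 h later at 37 °C, FRET substrate is loaded and fluorescence read after 2 h.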

[2] = qHTS assay for small molecules that induce genotoxicity in human embryonic kidney cells expressing luciferase-tagged ATAD5 (AID 651632); details: HEK293T ATAD5-luciferase induction, 16 h; series mostly up to 83.3 µM; further: nearly all actives have a fitted effect of over 15% in size
Outline: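 HEK293T cells carrying a luciferase reporter tagged to ATAD5 were exposed to compound or DMSO vehicle for 16 hr at 37C, 5% CO2. Amplite was added, and after 30 min at room temperature luciferase activity was read as a marker of ATAD5 induction.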

[3] = qHTS assay for small molecule agonists of the p53 signaling pathway - cell viability (AID 651633; calls by dose curve; further: nearly all actives have a fitted effect of over 30% in size); details: p53RE-bla HCT-116 viability, ATP luminescence, 16 h; series mostly up to 83.3 µM
Outline: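 Viability counter-read: CellTiter-Glo luminescence (30 min, room temperature) in the same p53RE-bla plates. These plates had been exposed to compounds for 16 h at 37 C.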

[4] = qHTS assay for small molecules that induce genotoxicity in human embryonic kidney cells expressing luciferase-tagged ATAD5 - cell viability (AID 651634; calls by dose curve; further: nearly all actives have a fitted effect of over 25% in size); details: HEK293T ATAD5-luc cells viability, CellTiter-Fluor, 15.5 h; series mostly up to 83.3 µM
Outline: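 HEK293T cells expressing luciferase-tagged ATAD5 were exposed to compound or DMSO for 15.5 hr at 37C, 5% CO2. Viability was then read as live-cell protease activity by CellTiter-Fluor fluorescence after 30 min at 37C.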

[5] = qHTS assay for small molecule disruptors of the mitochondrial membrane potential - cell viability (AID 720634; calls by dose curve;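 further: human HepG2 liver cancer cells; nearly all actives have a fitted effect of over 20% in size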); details: HepG2 viability, ATP luminescence (CellTiter-Glo), 1 h; series mostly up to 83.2 µM
Outline: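 HepG2 cells seeded overnight at 37 C, then exposed to compound or DMSO for 1 hr at 37 C, 5% CO2. m-MPI dye added, then CellTiter-Glo for 30 min at room temperature; viability read as ATP luminescence.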

[6] = qHTS assay for small molecule disruptors of the mitochondrial membrane potential (AID 720635); details: HepG2 mitochondrial membrane potential, Mito-MPS dye ratio; series mostly up to 83.2 µM; further: potency means the concentration at half of the fitted maximal effect
Outline: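 Mitochondrial membrane potential tracked with Mito-MPS dye, red aggregates (ex 540/em 590 nm) against green monomers (ex 490/em 535 nm). Compound treatment 1 hr at 37C, dye 30 min in HepG2.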

[7] = qHTS assay to test for compound auto fluorescence at 590 nm (red) in HepG2 cells (AID 720674); details: HepG2 autofluorescence, red 540/590 nm, 1 h; series mostly up to 91.3 µM
Outline: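 1 hr compound incubation on HepG2 cells, 37 C, 5% CO2; plate read ex 540 nm / em 590 nm; intensities reported as Rose Bengal sodium equivalents.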

[8] = qHTS assay to test for compound auto fluorescence at 535 nm (green) in HepG2 cells (AID 720675); details: green autofluorescence 485/535 nm, 1 h; series mostly up to 91.3 µM
[9] = qHTS assay to test for compound auto fluorescence at 460 nm (blue) in HEK293 cells (AID 720678); details: blue autofluorescence 405/460 nm; series mostly up to 91.3 µM
Outline: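 Auto fluorescence in the blue band was quantified as triamterene equivalency. HEK293 cells were seeded at 2,000/well, dosed after a 4-5 hr attachment, and kept overnight at 37C before the 405/460 nm reading.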

[10] = qHTS assay to test for compound auto fluorescence at 590 nm (red) in HEK293 cells (AID 720679); details: red autofluorescence 540/590 nm; series mostly up to 91.3 µM
Outline: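 Autofluorescence equivalency to Rose Bengal sodium, 540/590nm, in HEK293 cells exposed overnight to 23 nL compound per well.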

[11] = qHTS assay to test for compound auto fluorescence at 535 nm (green) in HEK293 cells (AID 720680); details: green autofluorescence 485/535 nm; series mostly up to 91.3 µM
[12] = qHTS assay to test for compound auto fluorescence at 460 nm (blue) in HEK293 cell free culture (AID 720681); details: cell-free medium, autofluorescence 405/460 nm (blue); series mostly up to 91.3 µM
Outline: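 Blue fluorescence (Ex 405/Em 460 nm, triamterene-equivalent) was read immediately after pin transfer of compound or DMSO into medium (DMEM, 10% FBS) without cells.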

[13] = qHTS assay to test for compound auto fluorescence at 535 nm (green) in HEK293 cell free culture (AID 720682); details: cell-free medium, green autofluorescence 485/535 nm, stronger effect = higher value; series mostly up to 91.3 µM
Outline: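 Using fluorescein as calibrant, autofluorescence was quantified at 485/535 nm in cell-free DMEM containing 10% FBS after pintool addition of compound or vehicle.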

[14] = qHTS assay to test for compound auto fluorescence at 590 nm (red) in HEK293 cell free culture (AID 720683); details: cell-free medium autofluorescence, Ex540/Em590 red; series mostly up to 91.3 µM
Outline: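 Red-channel autofluorescence of compounds in culture medium (DMEM, 10% FBS), no cells, measured at 540/590 nm. Rose Bengal sodium is the reference fluorophore for equivalence.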

[15] = qHTS assay to test for compound auto fluorescence at 590 nm (red) in HepG2 cell free culture (AID 720684); details: cell-free medium autofluorescence, red 540/590 nm; series mostly up to 91.3 µM
Outline: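 Plate contents were MEM with 10% FBS plus test compound or DMSO, no cells. Fluorescence was recorded with 540 nm excitation and 590 nm emission.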

[16] = qHTS assay to test for compound auto fluorescence at 535 nm (green) in HepG2 cell free culture (AID 720686); details: Cell-free medium, green autofluorescence 485/535 nm; series mostly up to 91.3 µM
[17] = biological target: Glucocorticoid receptor (Homo sapiens) (UniProt P04150); assay: qHTS assay to identify small molecule agonists of the glucocorticoid receptor (GR) signaling pathway (AID 720691; active means well fitted activation curve with a large enough effect in the signal ratio in the repeat runs, not every such curve was filed as active; the % refers to the signal ratio); details: GR-bla HeLa, beta-lactamase reporter ratio, 18 h; series mostly up to 62.4 µM
Outline: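 GR-bla HeLa cells (beta-lactamase reporter under glucocorticoid response element) were plated 4 h at 37 C/5% CO2, given compounds in DMSO, and incubated 18 h at 37 C. LiveBLAzer B/G FRET substrate was added for 2 h at room temperature, then fluorescence intensity read.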

[18] = biological target: Glucocorticoid receptor (Homo sapiens) (UniProt P04150); assay: qHTS assay to identify small molecule antagonists of the glucocorticoid receptor (GR) signaling pathway (AID 720692; active means well fitted inhibition curve with a large enough effect in the signal ratio in the repeat runs, not every such curve was filed as active; the % refers to the signal ratio); details: GR-bla HeLa, beta-lactamase FRET ratio, dexamethasone-stimulated, 18 h; series mostly up to 58.5 µM
Outline: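 GR-bla HeLa cells (beta-lactamase reporter under glucocorticoid response element) were pre-plated 4 h at 37 C, treated with compounds plus 5 nM dexamethasone (final) for 18 h, then read by LiveBLAzer B/G FRET fluorescence after 2 h.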

[19] = qHTS assay to test for compound auto fluorescence at 460 nm (blue) in HepG2 cell free culture (AID 720685); details: Cell-free culture medium, blue autofluorescence 405/460 nm; series mostly up to 91.3 µM
Outline: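 Compound (23 nL) or DMSO pinned into cell-free MEM with 10% FBS; blue fluorescence read at 405/460 nm excitation/emission, expressed as auto-fluorescence equivalency to triamterene.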

[20] = qHTS assay to test for compound auto fluorescence at 460 nm (blue) in HepG2 cells (AID 720687); details: autofluorescence 405/460 nm, 1 h; series mostly up to 91.3 µM
Outline: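 Blue-channel autofluorescence (Ex/Em 405/460 nm, triamterene-equivalent) was measured after 1 hr compound exposure at 37 C, 5% CO2. Cells were HepG2, plated overnight at 37 C in MEM plus 10% FBS.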
On the % scale 0 is the no-effect control and ±100 the full control effect.

Sequence of Glucocorticoid receptor (Homo sapiens) (P04150 whole entry, looked up): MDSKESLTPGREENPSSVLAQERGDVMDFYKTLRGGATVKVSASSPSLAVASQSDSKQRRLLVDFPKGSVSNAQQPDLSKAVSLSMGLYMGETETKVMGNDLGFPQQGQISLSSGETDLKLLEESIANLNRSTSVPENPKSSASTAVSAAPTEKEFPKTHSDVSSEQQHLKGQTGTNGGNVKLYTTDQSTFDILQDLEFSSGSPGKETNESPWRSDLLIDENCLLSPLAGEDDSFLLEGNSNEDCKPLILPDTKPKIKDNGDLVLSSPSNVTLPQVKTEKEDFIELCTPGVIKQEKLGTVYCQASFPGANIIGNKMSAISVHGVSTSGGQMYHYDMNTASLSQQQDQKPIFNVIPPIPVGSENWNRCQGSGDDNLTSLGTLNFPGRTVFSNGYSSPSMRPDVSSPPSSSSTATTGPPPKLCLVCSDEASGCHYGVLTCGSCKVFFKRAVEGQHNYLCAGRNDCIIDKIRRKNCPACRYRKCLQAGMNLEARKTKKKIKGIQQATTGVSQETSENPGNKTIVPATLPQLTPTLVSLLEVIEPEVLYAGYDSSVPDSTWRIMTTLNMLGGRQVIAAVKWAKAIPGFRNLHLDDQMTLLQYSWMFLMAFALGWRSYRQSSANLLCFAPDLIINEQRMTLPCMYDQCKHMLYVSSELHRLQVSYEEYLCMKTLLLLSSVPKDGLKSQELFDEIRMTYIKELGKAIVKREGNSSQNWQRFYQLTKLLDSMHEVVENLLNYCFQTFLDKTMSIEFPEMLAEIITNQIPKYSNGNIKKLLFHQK

CC(CCO)CCc1ccccc1 (stereo not drawn)
inactive: Potency [1] | Potency [2] | Potency [3] | Potency [4] | Potency [5] | Potency [6] | outcome [7] | outcome [8] | Potency [9] | outcome [10] | outcome [11] | Potency [12] | outcome [13] | outcome [14] | outcome [15] | outcome [16] | Potency [17] | Potency [18]

CCOC(=O)CC(=O)C(=O)OCC
inactive: Potency [1] | Potency [2] | Potency [3] | Potency [4] | Potency [5] | Potency [6] | outcome [7] | outcome [8] | Potency [9] | outcome [10] | outcome [11] | Potency [12] | outcome [13] | outcome [14] | outcome [15] | Potency [19] | outcome [16] | Potency [20] | Potency [17] | Potency [18]

N#C/C(=C1\SCC(c2ccccc2Cl)S1)n1ccnc1 (stereo not drawn)
inactive: Potency [1] | Potency [2] | Potency [3] | Potency [4] | Potency [5] | Potency [6] | outcome [7] | outcome [8] | Potency [9] | outcome [10] | outcome [11] | Potency [12] | outcome [13] | outcome [14] | outcome [15] | Potency [19] | outcome [16] | Potency [17]

CC#N
inactive: Potency [1] | Potency [2] | Potency [3] | Potency [4] | Potency [5] | Potency [6] | outcome [7] | outcome [8] | Potency [9] | outcome [10] | Potency [12] | outcome [13] | outcome [14] | outcome [15] | Potency [19] | outcome [16] | Potency [20] | Potency [17] | Potency [18]

NCC1CCCC(CN)C1 (stereo not drawn)
inactive: Potency [1] | Potency [2] | Potency [3] | Potency [4] | Potency [5] | Potency [6] | outcome [7] | outcome [8] | Potency [9] | outcome [10] | outcome [11] | Potency [12] | outcome [13] | outcome [14] | outcome [15] | outcome [16] | Potency [20] | Potency [17] | Potency [18]

C[Si]1(C)O[Si](C)(C)O[Si](C)(C)O1
inactive: Potency [1] | Potency [2] | Potency [3] | Potency [4] | Potency [5] | Potency [6] | outcome [7] | outcome [8] | outcome [10] | outcome [11] | Potency [12] | outcome [13] | outcome [14] | outcome [15] | outcome [16] | Potency [20]

Nc1nccs1
inactive: Potency [1] | Potency [2] | Potency [3] | Potency [4] | Potency [5] | Potency [6] | outcome [7] | outcome [8] | Potency [9] | outcome [11] | Potency [12] | outcome [13] | outcome [14] | outcome [15] | Potency [19] | outcome [16] | Potency [20] | Potency [17] | Potency [18]

CCCOCCOCCO
inactive: Potency [1] | Potency [2] | Potency [3] | Potency [4] | Potency [5] | Potency [6] | outcome [7] | outcome [8] | Potency [9] | outcome [10] | outcome [11] | Potency [12] | outcome [13] | outcome [14] | outcome [15] | Potency [19] | outcome [16] | Potency [20] | Potency [17] | Potency [18]

COc1ccc(C(=O)c2cccc(O)c2)c(OC)c1
active: Potency [6] 30.6 µM
inactive: Potency [1] | Potency [2] | Potency [3] | Potency [4] | Potency [5] | outcome [7] | outcome [8] | Potency [9] | outcome [11] | Potency [12] | outcome [13] | outcome [14] | outcome [15] | Potency [19] | outcome [16] | Potency [20] | Potency [17]

C=C(C)C(=O)OCCOC(=O)CC(C)=O
inactive: Potency [1] | Potency [2] | Potency [3] | Potency [4] | Potency [5] | Potency [6] | outcome [7] | outcome [8] | Potency [9] | outcome [10] | outcome [11] | Potency [12] | outcome [13] | outcome [14] | outcome [15] | Potency [19] | outcome [16] | Potency [17] | Potency [18]

COc1cc2[nH]c(=O)[nH]c(=O)c2cc1OC
inactive: Potency [1] | Potency [2] | Potency [3] | Potency [4] | Potency [5] | Potency [6] | fluorescence, relative to Rose Bengal [7] 0.0405% [at 18.6 µM] | fluorescence, % of fluorescein control [8] -0.0154% [at 18.6 µM] | fluorescence, % of triamterene [9] -0.031% [at 18.6 µM] | fluorescence, % of fluorescein [11] 0.0875% [at 18.6 µM] | fluorescence, % of fluorescent control [12] 0.0899% [at 18.6 µM] | activity change [13] 0.0939% [at 18.6 µM] | fluorescence, % of fluorescent control [14] 0.224% [at 18.6 µM] | fluorescence, % of Rose Bengal [15] 0.0628% [at 18.6 µM] | fluorescence, % of fluorescein control [16] -0.0155% [at 18.6 µM] | fluorescence, % of fluorescent control [20] 0.0151% [at 18.6 µM]

CCCCCCCCCOC(C)=O
inactive: Potency [1] | Potency [2] | Potency [3] | Potency [4] | Potency [5] | Potency [6] | outcome [7] | outcome [8] | Potency [9] | outcome [10] | Potency [12] | outcome [13] | outcome [14] | outcome [15] | Potency [19] | outcome [16] | Potency [20] | Potency [17] | Potency [18]

O=C1OCCN1/N=C/c1ccc([N+](=O)[O-])o1
inactive: Potency [1] | Potency [2] | Potency [3] | Potency [4] | Potency [5] | Potency [6] | outcome [7] | outcome [8] | Potency [9] | outcome [10] | outcome [11] | Potency [12] | outcome [13] | outcome [14] | outcome [15] | Potency [19] | outcome [16] | Potency [20] | Potency [17] | Potency [18]

N#C[C@@H]1C[C@@H]2C[C@@H]2N1C(=O)[C@@H](N)C12CC3CC(CC(O)(C3)C1)C2
inactive: Potency [1] | Potency [2] | Potency [3] | Potency [4] | Potency [5] | Potency [6] | outcome [7] | outcome [8] | Potency [9] | outcome [10] | Potency [12] | outcome [13] | outcome [14] | outcome [15] | Potency [19] | outcome [16] | Potency [17]
